Source: PubChem BioAssay AID1159580 (chemical genetic matrix, 2015)
In all, about 5,500 compounds went through this assay and about 2,000 (36%) were called active. Inconclusive results (about 18%) are left out. Rule as the data show it: active = normalized growth mostly below about 0.91 (no sharp cut-off); inconclusive = no clear call, values can overlap the other calls; inactive = mostly above about 0.92. The list shows a part of the results.

Assay: chemical genetic growth profiling, strain panel (AID 1159580);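 also: tested at 20 µM; growth read once vehicle control cultures reached saturation at 30 °C; 1 = growth at the plate median or of vehicle wells; lower values mean less growth of the strain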
Conditions: growth OD

Measured: normalized growth

CC1=C2C(=CO[C@H](C)[C@H]2C)C(=O)C(C(=O)O)=C1O
inactive: S. cerevisiae deletion strains, locus YKL009W, strain mrt4, active compounds read low 0.936 | S. cerevisiae deletion strains, locus YKL068W, active compounds read low 0.972 | S. cerevisiae deletion strains, locus YKL085W, strain MDH1 (second series), active compounds read low 0.943 | S. cerevisiae deletion strains, locus YKL085W, strain MDH1, active compounds read low 0.943 | S. cerevisiae deletion strains, locus YKL160W, strain elf1, active compounds read low 0.95 | S. cerevisiae deletion strains, locus YKL190W, strain CNB1, active compounds read low 0.979 | S. cerevisiae deletion strains, locus YKR001C, strain vps1, active compounds read low 1 | S. cerevisiae deletion strains, locus YKR026C, strain gcn3, active compounds read low 0.979 | S. cerevisiae deletion strains, locus YKR091W, strain srl3, active compounds read low 0.986 | S. cerevisiae deletion strains, locus YLL001W, strain dnm1, active compounds read low 1 | S. cerevisiae deletion strains, locus YLL026W, active compounds read low 0.976 | S. cerevisiae deletion strains, locus YLL041C, strain sdh2, active compounds read low 0.98 | S. cerevisiae deletion strains, locus YLR027C, strain aat2, active compounds read low 0.981 | S. cerevisiae deletion strains, locus YLR039C, strain RIC1, active compounds read low 0.92 | S. cerevisiae deletion strains, locus YLR058C, strain SHM2, active compounds read low 0.985 | S. cerevisiae deletion strains, locus YLR102C, strain apc9, active compounds read low 0.979 | S. cerevisiae deletion strains, locus YLR221C, strain rsa3, active compounds read low 0.971 | S. cerevisiae deletion strains, locus YLR258W, strain gsy2, active compounds read low 0.96 | S. cerevisiae deletion strains, locus YLR262C, strain YPT6 (second series), active compounds read low 0.891 | S. cerevisiae deletion strains, locus YLR262C, strain YPT6, active compounds read low 0.918 | S. cerevisiae deletion strains, locus YLR268W, strain sec22, active compounds read low 0.974 | S. cerevisiae deletion strains, locus YLR320W, strain mms22, active compounds read low 0.94 | S. cerevisiae deletion strains, locus YLR330W, strain CHS5, active compounds read low 0.98 | S. cerevisiae deletion strains, locus YLR342W, strain FKS1 (second series), active compounds read low 0.931 | S. cerevisiae deletion strains, locus YLR342W, strain FKS1, active compounds read low 0.954 | S. cerevisiae deletion strains, locus YLR357W, strain rsc2, active compounds read low 1.01 | S. cerevisiae deletion strains, locus YLR370C, strain arc18, active compounds read low 0.972 | S. cerevisiae deletion strains, locus YLR371W, strain rom2, active compounds read low 1.01 | S. cerevisiae deletion strains, locus YLR384C, strain iki3, active compounds read low 0.979 | S. cerevisiae deletion strains, locus YLR418C, strain cdc73, active compounds read low 0.95 | S. cerevisiae deletion strains, locus YML016C, strain PPZ1, active compounds read low 0.976 | S. cerevisiae deletion strains, locus YML032C, strain rad52, active compounds read low 0.984 | S. cerevisiae deletion strains, locus YML120C, strain ndi1, active compounds read low 0.975 | S. cerevisiae deletion strains, locus YML124C, strain tub3, active compounds read low 0.964 | S. cerevisiae deletion strains, locus YMR058W, strain fet3, active compounds read low 1 | S. cerevisiae deletion strains, locus YMR078C, strain ctf18, active compounds read low 0.984 | S. cerevisiae deletion strains, locus YMR125W, strain sto1, active compounds read low 0.996 | S. cerevisiae deletion strains, locus YMR129W, active compounds read low 0.973 | S. cerevisiae deletion strains, locus YMR205C, strain PFK2, active compounds read low 0.937 | S. cerevisiae deletion strains, locus YMR223W, strain ubp8, active compounds read low 0.997 | S. cerevisiae deletion strains, locus YMR231W, strain pep5, active compounds read low 0.981 | S. cerevisiae deletion strains, locus YMR307W, strain GAS1, active compounds read low 0.85 | S. cerevisiae deletion strains, locus YNL067W, strain RPL9B, active compounds read low 0.997 | S. cerevisiae deletion strains, locus YNL071W, strain lat1, active compounds read low 0.981 | S. cerevisiae deletion strains, locus YNL128W, strain TEP1, active compounds read low 1.01 | S. cerevisiae deletion strains, locus YNL153C, strain GIM3, active compounds read low 0.988 | S. cerevisiae deletion strains, locus YNL209W, strain ssb2, active compounds read low 0.977 | S. cerevisiae deletion strains, locus YNL233W, strain BNI4, active compounds read low 1 | S. cerevisiae deletion strains, locus YNL248C, strain rpa49, active compounds read low 1.01 | S. cerevisiae deletion strains, locus YNL250W, strain rad50, active compounds read low 0.979 | S. cerevisiae deletion strains, locus YNL271C, strain bni1, active compounds read low 0.978 | S. cerevisiae deletion strains, locus YNL298W, strain CLA4, active compounds read low 0.956 | S. cerevisiae deletion strains, locus YNL307C, strain MCK1, active compounds read low 0.985 | S. cerevisiae deletion strains, locus YNL322C, strain KRE1 (second series), active compounds read low 0.965 | S. cerevisiae deletion strains, locus YNL322C, strain KRE1, active compounds read low 0.968 | S. cerevisiae deletion strains, locus YNR049C, strain mso1, active compounds read low 0.988 | S. cerevisiae deletion strains, locus YNR052C, strain pop2, active compounds read low 0.997 | S. cerevisiae deletion strains, locus YOL012C, strain htz1 1.44 | S. cerevisiae deletion strains, locus YOL147C, strain pex11, active compounds read low 0.977 | S. cerevisiae deletion strains, locus YOR001W, strain rrp6, active compounds read low 0.972 | S. cerevisiae deletion strains, locus YOR061W, strain CKA2, active compounds read low 0.983 | S. cerevisiae deletion strains, locus YOR069W, strain VPS5, active compounds read low 0.973 | S. cerevisiae deletion strains, locus YOR070C, strain gyp1, active compounds read low 0.974 | S. cerevisiae deletion strains, locus YOR080W, strain dia2, active compounds read low 0.972 | S. cerevisiae deletion strains, locus YOR083W, strain WHI5, active compounds read low 1 | S. cerevisiae deletion strains, locus YOR106W, strain vam3, active compounds read low 1 | S. cerevisiae deletion strains, locus YOR136W, strain idh2, active compounds read low 0.985 | S. cerevisiae deletion strains, locus YOR144C, strain elg1, active compounds read low 0.981 | S. cerevisiae deletion strains, locus YOR184W, strain ser1, active compounds read low 0.989 | S. cerevisiae deletion strains, locus YOR265W, strain rbl2, active compounds read low 0.967 | S. cerevisiae deletion strains, locus YOR270C, strain vph1, active compounds read low 1 | S. cerevisiae deletion strains, locus YOR290C, strain snf2, active compounds read low 0.969 | S. cerevisiae deletion strains, locus YOR316C, strain cot1, active compounds read low 0.972 | S. cerevisiae deletion strains, locus YPL051W, strain arl3, active compounds read low 0.967 | S. cerevisiae deletion strains, locus YPL078C, strain atp4, active compounds read low 0.993 | S. cerevisiae deletion strains, locus YPL106C, strain sse1, active compounds read low 0.933 | S. cerevisiae deletion strains, locus YPL240C, strain hsp82, active compounds read low 0.978 | S. cerevisiae deletion strains, locus YPL241C, strain CIN2, active compounds read low 0.971 | S. cerevisiae deletion strains, locus YPL256C, strain CLN2, active compounds read low 0.838 | S. cerevisiae deletion strains, locus YPR119W, strain clb2, active compounds read low 0.965 | S. cerevisiae deletion strains, locus YPR141C, strain kar3, active compounds read low 0.957 | S. cerevisiae deletion strains, locus YPR163C, strain tif3, active compounds read low 1.01 | S. cerevisiae deletion strains, locus YPR167C, strain met16, active compounds read low 0.987 | S. cerevisiae deletion strains, strain wtn01, active compounds read low 0.956 | S. cerevisiae strains, strain wild type, active compounds read low 0.974
active: S. cerevisiae deletion strains, locus YJR066W, strain TOR1, active compounds read low 0.799 | S. cerevisiae deletion strains, locus YLR113W, strain HOG1, active compounds read low 0.709 | S. cerevisiae deletion strains, locus YNL183C, strain NPR1, active compounds read low 0.82 | S. cerevisiae deletion strains, locus YOR231W, strain MKK1, active compounds read low 0.809
